bovine MsrA act: bovine MsrA enzyme activators, primary screen, biochemical, absorbance, HTS | Methionine sulfoxide reductase A (Bos taurus) | purified bovine MsrA, absorbance read-out | activation, % at 10.6 µM | 360,000 compounds, 0.3% hits | AID 602163, 2012; in the data active means activation above about 7.5%
PKA-R1A activ: activators of PKA-R1A holoenzyme, primary screen, biochemical, fluorescence polarization, Cy5-IP20, bovine R1A, mouse PKAc; AID 504707, 2011; cAMP-dependent protein kinase type I-alpha regulatory subunit (Bos taurus) + …; activation, % at 11.4 µM; PKA-R1A dissociation; scaled: DMSO 0%, 113 µM cGMP 100%; 340,000 compounds, 0.083% hits;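 active means percent activation above the mean of all tested compounds plus 3 SD, cut at about 19% in these data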;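 further: higher means more PKAc released from R1A so a rise in polarization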
MsrA inhibitor: bovine MsrA enzyme inhibitors, primary screen, biochemical, absorbance, HTS; 360,000 compounds, 0.75% hits; AID 651718, 2012; inhibition, % at 15.5 µM; purified bovine MsrA, absorbance read-out
PKA-R2B activ: activators of PKA-R2B holoenzyme, primary screen, biochemical, fluorescence polarization, Cy5-IP20, human | activation, % at 11.4 µM | PKA-R2B holoenzyme dissociation; R2B truncated from residue 108, S112A mutant; 0% DMSO only, 100% 113 µM cGMP | AID 504700, 2011 | 340,000 compounds, 0.079% hits;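 active means activation above a cutoff set at the mean over all compounds plus 3 SD, cut at about 18% in these data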;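 further: higher means more holoenzyme dissociation and a rise in polarization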
Target sequence (P31323 whole entry, looked up, other chains not shown, the tested form may be a part): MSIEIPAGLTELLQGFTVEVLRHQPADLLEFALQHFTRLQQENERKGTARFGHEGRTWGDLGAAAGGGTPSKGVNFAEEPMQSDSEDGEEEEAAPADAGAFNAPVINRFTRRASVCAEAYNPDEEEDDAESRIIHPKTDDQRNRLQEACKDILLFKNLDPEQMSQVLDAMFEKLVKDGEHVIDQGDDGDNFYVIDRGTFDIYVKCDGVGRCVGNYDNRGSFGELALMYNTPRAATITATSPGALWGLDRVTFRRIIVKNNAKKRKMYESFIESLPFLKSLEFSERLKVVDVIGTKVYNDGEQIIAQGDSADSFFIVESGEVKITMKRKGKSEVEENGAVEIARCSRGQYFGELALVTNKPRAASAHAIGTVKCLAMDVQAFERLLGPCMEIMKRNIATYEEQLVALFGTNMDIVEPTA
MsrA inh confirm: bovine MsrA inhibitors, retest, confirmation, biochemical, absorbance, HTS. shares compounds with MsrA inhibitor. purified bovine MsrA, absorbance read-out. inhibition, % at 15.5 µM. 2,300 compounds, 41% hits. AID 651822, 2012;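 further: coupled to thioredoxin reductase with NADPH and selenocystamine and DMSO as substrate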
Of the large screens only hits and unclear results are named; the others gave an inactive call (follow-up assays come after a bar, where shown); ! = not active in a repeat. This is a sample that favours compounds with a hit; in the whole collection about 1.1% have one here. Unless noted, no stated cut-off is given here; in the data, active means inhibition above about 4.5%; inactive means the rest.

Cc1c(C=N)c(O)n(C)c(=O)c1C#N	MsrA inhibitor 5.2 | MsrA inh confirm 6.6
N#Cc1c(SCC(=O)O)nc(N2CCOCC2)c2c1CCCC2	none
Cc1cccc(/C=N\Nc2cn[nH]c(=O)c2Cl)c1	MsrA inhibitor 8.1 | MsrA inh confirm 5.0
O=C(N/N=C/c1ccc(O)c(O)c1)c1ccc(-n2cnnn2)cc1	MsrA inhibitor 4.8 | MsrA inh confirm 4.6
O=c1ccn(C2CC(O)C(COC(c3ccccc3)(c3ccccc3)c3ccccc3)O2)c(=O)[nH]1 (stereo unspecified)	none (no result: bovine MsrA act, PKA-R1A activ, PKA-R2B activ)
COC(=O)c1cccc(Nc2nc(-c3cccnc3)nc3ccccc23)c1	none
COc1ccc(-c2csc(NC(=O)CCS(=O)(=O)c3ccccc3)n2)c(OC)c1	none
NC(=S)N/N=C/c1ccc(/C=N/NC(N)=S)cc1	MsrA inhibitor 10.0 | MsrA inh confirm 9.0
CCOC(=O)/C(C#N)=C/c1ccc(-c2ccsc2C(=O)OC)o1	none
COc1ccc(CC(=O)N/N=C/c2ccc(-c3ccc(F)cc3)o2)cc1OC	none
Cc1cc(N/N=C/c2ccc(N(C)C)cc2)c2ccccc2n1	MsrA inhibitor 5.0 | MsrA inh confirm inactive
CCCCc1c(-c2ccccc2OC)ncn1Cc1ccccc1Cl	none (no result: bovine MsrA act, PKA-R1A activ, PKA-R2B activ)
CN(C)c1ccc(C=Nc2ccccc2)cc1	none
N#C/C(=C(/O)c1ccco1)c1nc2ccccc2[nH]1	MsrA inhibitor 7.2 | MsrA inh confirm 4.6
CCOc1cc(/C=N/N=C/c2ccc(O)c(OCC)c2)ccc1O	MsrA inhibitor 6.4 | MsrA inh confirm inactive
COc1ccc(/C=C/C(=O)NC(=S)Nc2ccc(S(=O)(=O)Nc3nccnc3OC)cc2)cc1	MsrA inhibitor 5.2 | MsrA inh confirm 6.0
O=C(NCc1ccc2c(c1)OCO2)c1cc2ncc(Br)cn2n1	none
CCNC(=O)O[C@@H]1C=C[C@@H](C#Cc2ccc(C(C)(C)C)cc2)O[C@@H]1COC(C)=O	none (no result: bovine MsrA act, PKA-R1A activ, PKA-R2B activ)
Cc1cc(C)cc(Nc2ccc([N+](=O)[O-])nc2[N+](=O)[O-])c1	MsrA inhibitor 18.7 | MsrA inh confirm 16.5
Cc1onc(-c2ccccc2)c1C(=O)N/N=C/c1ccc([N+](=O)[O-])c(O)c1	none
COc1ccc2cc3cc(C(=O)NCC4CCCO4)oc3nc2c1 (stereo unspecified)	MsrA inhibitor 6.2 | MsrA inh confirm inactive
COc1ccc(S(=O)(=O)CCC(=O)N2CCN(c3ccc(C(C)=O)cc3)CC2)cc1	MsrA inhibitor 4.7 | MsrA inh confirm inactive
COC(=O)[C@]12C[C@H](CC(=O)NCc3cccc(C(F)(F)F)c3)C(=O)N(Cc3ccccc3)C1=C[C@H](C(C)C)O[C@@H]2C1CC1	none (no result: bovine MsrA act, PKA-R1A activ, PKA-R2B activ)
CN1/C(=C\C(=O)COC(=O)c2ccc(O)cc2)C(C)(C)c2ccccc21	MsrA inhibitor 5.2 | MsrA inh confirm inactive
CC(=O)C1=C(O)C(=O)N(c2cc(C(C)(C)C)on2)C1c1ccc(C(C)C)cc1 (stereo unspecified)	none (no result: MsrA inhibitor)
O=C(/C=C/c1ccc(O)c(O)c1)NC(=O)c1ccccc1O	MsrA inhibitor 6.3 | MsrA inh confirm inactive
CCOc1cc(/C=N/NC(=O)c2cccs2)cc([N+](=O)[O-])c1O	MsrA inhibitor 8.2 | MsrA inh confirm 4.9
COc1ccc(OCCCC(=O)OCC(=O)NNC(=O)c2ccc([N+](=O)[O-])cc2)cc1	none
COc1ccc(CC(=O)N/N=C/c2ccc(-c3cccc(C(=O)O)c3)o2)cc1OC	MsrA inhibitor 5.1 | MsrA inh confirm inactive
c1ccc(Cc2cnc(N3CCN(Cc4csc5ccccc45)CC3)nc2)cc1	none (no result: bovine MsrA act, PKA-R1A activ, PKA-R2B activ)
Cc1csc(N(C(=O)c2cccc(S(=O)(=O)N(C)C)c2)c2ccccc2)n1	none
COCCN(C(=O)c1ccc(-c2ccc([N+](=O)[O-])cc2)o1)c1c(N)n(CC(C)C)c(=O)[nH]c1=O	MsrA inhibitor 4.7 | MsrA inh confirm 4.6
COc1ccc(C2CC(=O)C(c3cccc(Cl)c3)=CN2Cc2ccccc2)cc1 (stereo unspecified)	none (no result: bovine MsrA act, PKA-R1A activ, PKA-R2B activ)
COCc1cc(N2CCN(C(=O)OC(C)(C)C)C[C@@H]2C)ccc1N1CCN(Cc2ccccc2)[C@@H](C)C1	none (no result: bovine MsrA act, PKA-R1A activ, PKA-R2B activ)
CCN(CC)CCCNc1nc(N)c([N+](=O)[O-])c(NCCO)n1	MsrA inhibitor 5.1 | MsrA inh confirm 4.9
Nc1ccc(-c2nc3ncccc3o2)c(Cl)c1	MsrA inhibitor 6.0 | MsrA inh confirm 5.2
O=C(CSc1cn(Cc2ccccc2)c2ccccc12)N1CCOCC1	none
COCCNC(=O)C1CCCN(C(=O)c2ccc3sccc3c2)CC1 (stereo unspecified)	none (no result: PKA-R1A activ, PKA-R2B activ)
Nc1c(C=C2C=CC(=O)C=C2)c(=O)nc2sc(CC(=O)N3CCCC3)nn12	MsrA inhibitor 4.7 | MsrA inh confirm inactive
CC(=O)Oc1cc(C)c(Cl)c2c(OC(C)=O)cc(C(C)=O)c(O)c12	none (no result: bovine MsrA act, PKA-R1A activ, PKA-R2B activ)
C[C@@H]1CN(c2ccc(N3CCNC[C@H]3C)cc2C#N)CCN1Cc1ccccc1	none (no result: bovine MsrA act, PKA-R1A activ, PKA-R2B activ)
COc1ccc2cc3cc(C(=O)NCCC(C)C)oc3nc2c1	none
COC(=O)CSc1nc(N2CCOCC2)c2c(c1C#N)CCCC2	MsrA inhibitor 8.2 | MsrA inh confirm 6.9
COCc1cc(C)nc(N/N=C/c2ccc(-c3ccc(Cl)cc3[N+](=O)[O-])o2)c1C#N	MsrA inhibitor 6.4 | MsrA inh confirm inactive
CC(=O)Nc1ccc(/C=N/NC(=S)NC(C)C)cc1	MsrA inhibitor 8.9 | MsrA inh confirm inactive
CC(=O)NN1C(=O)c2ccc3c4c(ccc(c24)C1=O)C(=O)N(NC(C)=O)C3=O	MsrA inhibitor 29.0 | MsrA inh confirm 22.4
CCc1cc2c(=O)c(-c3nc4ccccc4n3C)c(C)oc2c(CN(CC)CC)c1O	MsrA inhibitor 5.3 | MsrA inh confirm inactive
Cc1ccc(S(=O)(=O)N(C)/N=C/c2ccc(N(C)C)cc2)cc1	MsrA inhibitor 6.1 | MsrA inh confirm inactive
CCCCCCCCN1C(=O)[C@@H](CC(=O)NCc2cccc3ccccc23)C[C@@]2(C(=O)OC)C1=C[C@H](C(C)(C)C)O[C@@H]2C	none (no result: bovine MsrA act, PKA-R1A activ, PKA-R2B activ)
COc1ccccc1NC(=S)NC(=O)C1CC1	none
Fc1ccc(CN2CCN(c3ncc(Cc4ccccc4)cn3)CC2)c(Cl)c1	none (no result: bovine MsrA act, PKA-R1A activ, PKA-R2B activ)
CCOC(=O)C(C)/C(C)=N\Nc1ccc([N+](=O)[O-])cc1[N+](=O)[O-] (stereo unspecified)	MsrA inhibitor 15 | MsrA inh confirm 13
O=C(COc1ccc2c(-c3ccccc3)cc(=O)oc2c1)NCC1CCC(C(=O)O)CC1 (stereo unspecified)	MsrA inhibitor 5.0 | MsrA inh confirm inactive
CCc1ccccc1NC(=O)CN(C)C(=O)COC(=O)c1ccco1	none
COCC1CCN(C(=O)c2cc(COc3cc(C)c(Cl)c(C)c3)on2)C1 (stereo unspecified)	none
CS(=O)(=O)Nc1ccc(-c2cn3cccnc3n2)cc1	MsrA inhibitor 4.8 | MsrA inh confirm inactive
Cc1c(C#N)c(N=CN(C)C)c(C(=O)c2ccccc2)n1-c1ccc(Br)cc1	MsrA inhibitor 5.3 | MsrA inh confirm 7.3
COC(=O)C1=C(C)N(C)C(=NCc2ccccc2C(F)(F)F)NC1c1cccc(F)c1 (stereo unspecified)	none (no result: bovine MsrA act, PKA-R1A activ, PKA-R2B activ)
CCOc1cc(/C=N/NC(=O)c2ccc(CN3CCOCC3)cc2)ccc1OC	MsrA inhibitor 5.3 | MsrA inh confirm inactive

High-throughput results: PubChem BioAssay, The Scripps Research Institute Molecular Screening Center
